High-throughput results (PubChem)
SW480 rerep = A quantitative high throughput screen for small molecules that induce DNA re-replication in SW480 colon adenocarcinoma cells. SW480 DNA re-replication, Hoechst DNA content imaging, 48 h. Potency, µM (doses to about 46.1 µM), for the others: top-dose re-replication activation, hits mostly activators. actives 1.8% (n = 340,000). AID 624297, 2012; further: potency means the concentration at half of the fitted maximal effect; % of control where 0% means no effect; nearly all actives have a fitted effect of over 55% in size
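First, 250 cells per well were seeded. Next, compound or vehicle (23 nL) was pinned in, plates sat 48 hr at 37 C. Finally Hoechst was added for 40 min before fluorescence scanning.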
RORg inh = qHTS for inhibitors of ROR gamma transcriptional activity; actives 5.4% (n = 310,000); Potency, µM (titrated, usually from 53.6 µM), for the others: at the top dose activity change, negative = inhibition, hits mostly inhibitors; Drosophila S2 Gal4-RORgamma UAS-luciferase reporter, 20 h; Nuclear receptor ROR-gamma (Mus musculus), P51450; further: potency means the concentration at half of the fitted maximal effect; on the % scale 0 is the no-effect control and ±100 the full control effect; nearly all actives have a fitted effect of over 60% in size
Target sequence (P51450 whole entry, looked up, the tested form may be a part): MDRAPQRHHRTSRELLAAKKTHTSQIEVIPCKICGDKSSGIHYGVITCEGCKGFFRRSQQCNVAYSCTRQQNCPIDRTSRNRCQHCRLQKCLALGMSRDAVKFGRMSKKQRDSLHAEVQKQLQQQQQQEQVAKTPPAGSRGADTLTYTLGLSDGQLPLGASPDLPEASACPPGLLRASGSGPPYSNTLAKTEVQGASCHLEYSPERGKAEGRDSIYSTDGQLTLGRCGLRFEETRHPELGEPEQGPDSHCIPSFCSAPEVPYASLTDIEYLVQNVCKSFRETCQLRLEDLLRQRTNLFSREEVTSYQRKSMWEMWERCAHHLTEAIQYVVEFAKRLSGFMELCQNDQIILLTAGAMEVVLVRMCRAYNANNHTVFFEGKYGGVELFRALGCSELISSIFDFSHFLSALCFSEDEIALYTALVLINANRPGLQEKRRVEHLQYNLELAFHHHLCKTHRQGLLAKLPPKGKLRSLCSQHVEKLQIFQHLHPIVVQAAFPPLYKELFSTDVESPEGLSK
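Stably transfected Drosophila Schneider cells are the test system, with ROR gamma fused to Gal4 and luciferase under UAS control; luminescence is read after 20 hr of 700 uM copper sulfate induction at ambient temperature.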
MCF10A rereplic = A quantitative high throughput screen for small molecules that induce DNA re-replication in MCF 10a normal breast cells; MCF 10A DNA re-replication, Hoechst nuclear intensity, 48 h; Potency, µM (top dose mostly 46.1 µM), inactives show top-dose activity, positive = re-replication, usual class: activators; actives 2.9% (n = 350,000); AID 624296, 2012; further: potency means the concentration at half of the fitted maximal effect; % of control where 0% means no effect; nearly all actives have a fitted effect of over 50% in size
IL1B secr inh = qHTS for Inhibitors of Inflammasome Signaling: IL-1-beta AlphaLISA Primary Screen; THP-1 LPS/ATP IL-1B secretion, AlphaLISA, 16 h; stronger effect = lower value; activity change, % at 57.5 µM; actives 4.7% (n = 360,000); in the data active means activity change below about -50%; inconclusive means mostly about -30% to -49%; further: on the % scale 0 is the no-effect control and ±100 the full control effect
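THP-1 cells pretreated 1 hr with compounds (up to 57.5 uM final), then stimulated with LPS (250 ng/mL final) plus ATP (1.25 mM final); secreted IL-1B measured by AlphaLISA after 16 hr, decreased signal indicating inhibition.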
VP16 counter = VP16 counterscreen qHTS for inhibitors of ROR gamma transcriptional activity | Drosophila S2 Gal4-VP16 UAS-luciferase, luminescence, 20 h | actives 3.5% (n = 310,000) | Potency, µM (doses to about 53.6 µM), without a hit: at the highest dose activity, negative = inhibition, hits mostly inhibitors;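 further: Gal4-VP16 expression switched on by copper sulfate through the metallothionein promoter; potency means the concentration at half of the fitted maximal effect; on the % scale 0 is the no-effect control and ±100 the full control effect; nearly all actives have a fitted effect of over 50% in size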
Numbers without * were called inactive; ? = inconclusive; . = not tested or not shown; ! = not confirmed by another sample; [ ] = another dose, or the depositor's remark. Shown are actives, neighbours in structure and some others; about 11% of the full set was active somewhere. Unless noted, the call rests on the fitted dose curve; in most records, active means well fitted curve in the direction sought with a large enough effect; inconclusive means small, poorly fitted or top-dose-only effect, or another doubt; inactive means no such curve, though single readings can be large; an effect the other way counts as inactive or inconclusive.

SMILES	SW480 rerep	RORg inh	MCF10A rereplic	IL1B secr inh	VP16 counter
CCN(CC)Cc1cc(Nc2ccnc3cc(Cl)ccc23)ccc1O	-14%	2%	?	-77*!	-5%
Cc1ccc(CN2C3CCCC2CC(NC(=O)Nc2cccc(F)c2)C3)cc1 (centres undefined)	17%	-13%	3%	-70*	2%
c1cc2c(cc1[C@H]1OC[C@@H]3[C@H]1CO[C@H]3c1ccc3c(c1)OCO3)OCO2	.	40%	.	.	-22%
CC(=O)c1cn(Cc2ccccc2F)c2ccccc12	-1%	28%	28%	-4	7.1µM*
c1ccc(C2(c3ccccc3)CC2C2=NCCN2)cc1 (centres undefined)	1%	-3%	5%	.	10%
CC(C)(C)C(O)C(Cc1ccc(Cl)cc1Cl)n1cncn1 (centres undefined)	.	18%	.	.	0%
Cc1cc(C)n(-c2ccc(NN=C(C#N)C#N)cc2)n1	113%	?	?	-13	10µM*
CCCN1CCCC(C(=O)c2cc(C)c(OC)c(C)c2)C1 (centres undefined)	?	16%	?	14	-9%
O=C(CCl)Nc1sccc1C(=O)c1ccccc1	?	.	?	-103*	.
CC(C)(C)c1csc(NC(=O)Nc2ccccc2)n1	-5%	?	?	-94*	-8%
CCc1ccc(C(=O)NCc2ccc(Cl)cc2Cl)cc1	-1%	?	-1%	-52*	0%
CCCC(=O)O[C@@H]1[C@@H](C)[C@@]2(O)[C@@H](C=C(CO)C[C@@]3(O)C(=O)C(C)=C[C@@H]23)[C@@H]2C(C)(C)[C@]12OC(=O)CCC	.	12%	.	.	-6%
OC12ONC(c3ccccn3)C1N1CCC2CC1 (centres undefined)	16µM*	40%	7.3µM*	-9	?
CCOC(=O)c1cc(CC)sc1/N=C/c1c(O)[nH]c(=S)[nH]c1=O	-3%	18µM*	-7%	-12	?
CC(C)CCOP(=O)(c1ccc(N(C)C)cc1)C(O)c1c(Cl)cccc1Cl (centres undefined)	-8%	32%	?	-17	1%
CCCC1(CCC)C(=O)NC(=Nc2ccccc2)NC1=O	0%	1%	-5%	-1	-8%
N[C@@H](CCCCP(=O)(O)O)C(=O)O	.	5%	.	.	10%
CC(=O)Nc1ccc([As](=O)(O)c2ccc([N+](=O)[O-])cc2)cc1	-28%	26%	-7%	27	3%
COc1ccc2c3c([nH]c2c1)C(C)=NCC3	?	?	-8%	-84*	3%
COCCCN1Cc2ccccc2C1=N	-2%	13%	-3%	17	1%
CC(C)c1ccc(N2C(=O)NC(=O)/C(=C\C=C\c3ccco3)C2=O)cc1	21µM*	?	3.7µM*	-100*	4.5µM*
COc1cccc(-n2c(/C=C/c3ccc(O)c(O)c3)nc3ccccc3c2=O)c1	10µM*	-44%	18µM*	?	-8%
CC(Cl)CCl (centres undefined)	.	-1%	.	.	1%
O=P1(Oc2ccccc2)CC=CC(COCc2ccccc2)O1 (centres undefined)	.	27%	.	.	0%
CN(C)C1(CNC(=O)Nc2ccc(Cl)c(Cl)c2)CCCCC1	?	-2%	37%	-72*	-19%
SMILES	SW480 rerep	RORg inh	MCF10A rereplic	IL1B secr inh	VP16 counter
CCn1c(O)c(C=NCc2cccs2)c(=O)n(CC)c1=S	-1%	20%	?	15	0%
CC(C)C(=O)c1cn(Cc2ccccc2C#N)c2ccccc12	4%	1%	2%	-14	7%
COc1ccc(N2C(=O)CC(N3CCC(n4c(=O)[nH]c5ccccc54)CC3)C2=O)cc1 (centres undefined)	-5%	9%	25%	31	0%
C=C(C)C#N	.	12%	.	.	5%
COc1ccc(/C=C2/C(=O)N(Cc3ccco3)C(=O)N(C(C)C)C2=O)cc1	6%	10%	18µM*	10	7%
CNc1ccccc1C(=O)O	.	-21%	.	.	-4%
CN(C)C(=O)Oc1ccc(OCc2n(C)c3ccccc3[n+]2C)cc1	16µM*	-7%	5%	20	-13%
N[C@H](CP(=O)(O)O)C(=O)O	.	-6%	.	.	-2%
N#CC(C#N)=NNc1ccc([N+](=O)[O-])cc1	?	?	18µM*	-91*	?
CN(C)c1ccc(/C=C2/C(=O)NC(=O)N(Cc3ccco3)C2=O)cc1	-2%	13%[10 µM]	-2%	-11	3%
CC(=O)c1cn(Cc2ccccc2C#N)c2ccccc12	?	?	?	0	3.2µM*
Nc1ncnc2c1ncn2[C@@H]1O[C@@H]2CO[P@](=O)(S)O[C@H]2[C@H]1O	.	-11%	.	.	-22%
NC(Cc1ccccc1)c1csc(Nc2ccccn2)n1 (centres undefined)	.	.	.	-19	.
c1csc(CN2CC[C@@]3(CCCNC3)C2)n1	.	-18%	.	.	-10%
CCOC(=O)C(NC(=O)C(Cc1ccc(N(CCCl)CCCl)cc1)NC(C)=O)C(C)C (centres undefined)	-3%	26%	-4%	3	0%
CC(C)(C)c1ccc(-c2n[nH]c(=S)n2CCCN2CCOCC2)cc1	-2%	7.9µM*	0%	16	-26%
N#Cc1cccc(NC(=O)N2CC[C@@]3(CCCN(C(=O)Oc4ccccc4)C3)C2)c1	.	-23%	.	.	-11%
N/C(=N\[N+](=O)[O-])N/N=C/c1ccc(O)cc1	-1%	-11%	0%	17	-4%
N=c1c2c(n(Cc3ccc(Cl)cc3Cl)c3c1CCC3)CCCC2	?	-21%	18%	-60*	?
